Activity calls are given as the source filed them. The calls were made as follows: active = hit-call score of the fitted dose curve at least 0.9, where 1 is the maximum; inconclusive = response in the unintended direction; inactive = score below 0.9.
target: PGR (gene 5241) (UniProt P06401); experiment: TOX21_PR_BLA_Followup_Antagonist_ratio: Tox21 HEK293 Progesterone Receptor (PR) Antagonism Beta-lactamase Follow-Up Assay, Ratio (AID 2283934)
Description: TOX21_PR_BLA_Followup is a secondary assay for specificity for the TOX21_PR_BLA_Agonist assay. To differentiate true PR agonists from cytotoxic substances, this follow up assay is multiplexed with a cell viability assay. The compounds were also tested for auto fluorescence that may interfere with the biological target readout resulting in potential false positives and/or negatives. To identify the compounds that stimulate PR signaling, a PR-UAS-bla GripTite cell line i.e. PR-UAS-bla HEK293T (Invitrogen, Carlsbad, CA, USA) containing a beta-lactamase reporter gene under the control of an UAS response element was used to screen Tox21 10K compound library. The cytotoxicity of the Tox21 compound library against the PR-bla cell line was tested in parallel by measuring the cell viability using CellTiter-Glo assay in the same wells. TOX21_PR_BLA_Followup_Antagonist_ratio is an assay readout measuring reporter gene via receptor activity and designed using inducible reporter (beta lactamase induction) detected with GAL4 b-lactamase reporter gene. The signal is derived from the ratio of cleaved (ch2) to uncleaved (ch1) reporter gene substrate used as the measure of target activity.Data from the assay component TOX21_PR_BLA_Followup_Antagonist_ratio was analyzed into 1 assay endpoint. This assay endpoint, TOX21_PR_BLA_Followup_Antagonist_ratio, was analyzed in the positive analysis fitting direction relative to DMSO as the negative control and baseline of activity. Using a type of inducible reporter, measures of receptor for gain-of-signal activity can be used to understand the reporter gene at the pathway-level as they relate to the gene NR3C3. Furthermore, this assay endpoint can be referred to as a primary readout, because this assay has produced multiple assay endpoints where this ratio serves a reporter gene function to understand target activity. To generalize the intended target to other relatable targets, this assay endpoint is annotated to the nuclear receptor intended target family, where the subfamily is steroidal.
Assay Protocol: PR-UAS-bla HEK293T cells were dispensed at 3,000 cells/4 uL of assay medium containing 2% charcoal stripped FBS per well into black wall/clear-bottom 1536-well plates using a Multidrop Combi (ThermoFisher Scientific, Waltham, MA) dispenser. After the assay plates were incubated at a 37C and 5% CO2 for 6 hr, 23 nL of compounds dissolved in DMSO, positive controls or DMSO only was transferred to the assay plate by a Pintool station (Kalypsys, San Diego, CA), followed by addition of 1 uL (1nM as final concentration) of Promegestone (R5020) in assay medium using a BioRAPTR FRD (Flying Reagent Dispenser, Aurora Discovery, San Diego, CA). The plates were incubated at 37C and 5% CO2 for 16 hr. Then 1 uL of LiveBLAzer B/G FRET substrate was added using a FRD. After the plates were incubated at room temperature for 2 hours, fluorescence intensity was measured by an Envision plate reader (PerkinElmer, Shelton, CT).

PGR (gene 5241), sequence (P06401 whole entry, looked up): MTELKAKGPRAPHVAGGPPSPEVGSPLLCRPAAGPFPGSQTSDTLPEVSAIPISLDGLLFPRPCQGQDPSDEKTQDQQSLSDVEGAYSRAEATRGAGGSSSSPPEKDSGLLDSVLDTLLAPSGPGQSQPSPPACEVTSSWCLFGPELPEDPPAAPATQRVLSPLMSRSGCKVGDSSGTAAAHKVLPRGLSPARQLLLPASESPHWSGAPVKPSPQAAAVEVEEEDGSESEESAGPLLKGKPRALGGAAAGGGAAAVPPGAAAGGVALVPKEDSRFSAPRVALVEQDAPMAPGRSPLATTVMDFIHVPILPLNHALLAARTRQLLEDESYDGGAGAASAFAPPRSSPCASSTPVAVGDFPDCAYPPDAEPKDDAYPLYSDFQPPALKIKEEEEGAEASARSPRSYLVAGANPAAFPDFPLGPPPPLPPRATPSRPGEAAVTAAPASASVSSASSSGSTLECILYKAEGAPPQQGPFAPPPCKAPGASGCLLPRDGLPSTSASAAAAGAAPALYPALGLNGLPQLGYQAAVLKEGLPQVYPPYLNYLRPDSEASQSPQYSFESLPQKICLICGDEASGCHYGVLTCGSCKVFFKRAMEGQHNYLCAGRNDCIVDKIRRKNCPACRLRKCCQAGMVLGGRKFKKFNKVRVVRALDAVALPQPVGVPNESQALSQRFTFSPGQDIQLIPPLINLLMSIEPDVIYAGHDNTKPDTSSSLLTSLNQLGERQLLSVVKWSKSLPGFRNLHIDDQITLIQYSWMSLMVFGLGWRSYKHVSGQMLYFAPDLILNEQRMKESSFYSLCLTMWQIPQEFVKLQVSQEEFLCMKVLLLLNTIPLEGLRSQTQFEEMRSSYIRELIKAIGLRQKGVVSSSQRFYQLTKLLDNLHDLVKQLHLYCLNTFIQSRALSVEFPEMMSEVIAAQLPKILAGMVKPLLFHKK

| SMILES | AC50 | outcome |
| --- | --- | --- |
| c1cc[c]([Bi]([c]2ccccc2)[c]2ccccc2)cc1 | 16.3 µM (active) | – |
| CC(C)C[C@H](NC(=O)[C@H](Cc1ccccc1)NC(=O)c1cnccn1)B(O)O | 0.168 µM (active) | – |
| COCCOC(=O)C1=C(C)NC(C)=C(C(=O)OC(C)C)C1c1cccc([N+](=O)[O-])c1 (stereo not given) | 23 µM (active) | – |
| COC(=O)C1=C(C)NC(C)=C(C(=O)OCCN2CCN(C(c3ccccc3)c3ccccc3)CC2)C1c1cccc([N+](=O)[O-])c1 (stereo not given) | – | inactive |
| Oc1ccc(N=Nc2ccccc2)cc1 | 27.5 µM (active) | – |
| CC(=O)OCC(=O)[C@@]1(O)CCC2C3CCC4=CC(=O)CC[C@]4(C)C3C(O)C[C@@]21C (stereo not given in full) | – | inactive |
| C#C[C@]1(O)CC[C@H]2[C@@H]3CCc4cc(OC5CCCC5)ccc4[C@H]3CC[C@@]21C | 13.6 µM (active) | – |
| C[C@]12CCC(=O)C=C1C=C[C@@H]1[C@@H]2CC[C@@]2(C)[C@H]1CC[C@@]21CCC(=O)O1 | – | inactive |
| Cc1cc(C)c(C=C2C(=O)Nc3ccccc32)[nH]1 | – | inactive |
| COC(=O)C1=C(C)NC(COC(N)=O)=C(C(=O)OC(C)C)C1c1cccc(Cl)c1Cl (stereo not given) | – | inactive |
| CC(=O)Oc1ccc2c(c1)CC[C@@H]1[C@@H]2CC[C@]2(C)[C@@H](O)CC[C@@H]12 | 0.846 µM (active) | – |
| C[C@]12C=CC(=O)C=C1[C@@H](F)C[C@@H]1[C@@H]2[C@@H](O)C[C@@]2(C)[C@H]1CC[C@]2(O)C(=O)CO | – | inactive |
| CC(COc1ccccc1)N(CCCl)Cc1ccccc1 (stereo not given) | 31.6 µM (active) | – |
| O=S(=O)(Oc1ccc(Cl)cc1)c1ccccc1 | 59.9 µM (active) | – |
| CC(=O)OCC(=O)[C@@]1(O)CC[C@H]2[C@@H]3CCC4=CC(=O)C=C[C@]4(C)[C@H]3[C@@H](O)C[C@@]21C | – | inactive |
| c1ccc2c(c1)CCc1ccccc1N2 | – | inactive |
| Oc1ccc2c(c1)Cc1ccccc1-2 | 29.4 µM (active) | – |
| CC(O)(c1ccc(Cl)cc1)c1ccc(Cl)cc1 | 46.1 µM (active) | – |
| NC(=O)n1c(O)c(C(=O)c2cccs2)c2cc(Cl)ccc21 | – | inactive |
| O=[N+]([O-])c1ccc2c(c1)Cc1ccccc1-2 | 25 µM (active) | – |

| SMILES | AC50 | outcome |
| --- | --- | --- |
| CC1(C)CCC(C)(C)c2cc(NC(=O)c3ccc(C(=O)O)cc3)ccc21 | – | inactive |
| C[C@H]1C[C@H]2[C@@H]3CCC4=CC(=O)C=C[C@]4(C)[C@@]3(Cl)[C@@H](O)C[C@]2(C)[C@@]1(O)C(=O)CO | – | inactive |
| COCCOC(=O)C1=C(C)NC(C)=C(C(=O)OC/C=C/c2ccccc2)C1c1cccc([N+](=O)[O-])c1 (stereo not given) | 6.12 µM (active) | – |
| CC(C)C[C@H](NC(=O)[C@H](CCc1ccccc1)NC(=O)CN1CCOCC1)C(=O)N[C@@H](Cc1ccccc1)C(=O)N[C@@H](CC(C)C)C(=O)[C@@]1(C)CO1 | 15.9 µM (active) | – |
| COC(=O)C(c1ccccc1Cl)N1CCc2sccc2C1 (stereo not given) | 28.9 µM (active) | – |
| C=C1C(CCl)(CCl)C2(Cl)C(Cl)C(Cl)C1(Cl)C2(Cl)Cl (stereo not given) | 23 µM (active) | – |
| C[C@]12CCC(=O)C=C1CC[C@@H]1[C@@H]2CC[C@@]2(C)[C@H]1CC[C@]2(O)C(=O)CO | – | inactive |
| CC(=O)OCC(=O)[C@@]1(OC(C)=O)[C@@H](C)C[C@H]2[C@@H]3C[C@H](F)C4=CC(=O)C=C[C@]4(C)[C@@]3(F)[C@@H](O)C[C@@]21C | – | inactive |
| N#C/C(=C1/SC[C@@H](c2ccc(Cl)cc2Cl)S1)n1ccnc1 | 33 µM (active) | – |
| O=C1Nc2ccc(Cl)cc2[C@@](C#CC2CC2)(C(F)(F)F)O1 | 17 µM (active) | – |
| C[C@@H]1C[C@H]2[C@@H]3C[C@H](F)C4=CC(=O)C(Cl)=C[C@]4(C)[C@@]3(F)[C@@H](O)C[C@]2(C)[C@@]1(O)C(=O)CO | – | inactive |
| Nc1ccccc1S(=O)(=O)c1ccccc1 | – | inactive |
| Cc1ccc(/C=N/n2c(-c3ccccc3)csc2=S)cc1 | 23 µM (active) | – |
| CCOC(=O)C1=C(C)NC(C)=C(C(=O)OC)C1c1cccc([N+](=O)[O-])c1 (stereo not given) | 14.9 µM (active) | – |
| CCC(=C(CC)c1ccc(O)cc1)c1ccc(O)cc1 | 23.7 µM (active) | – |
| CC(=O)OCC(=O)[C@@]1(O)CC[C@H]2[C@@H]3CCC4=CC(=O)C=C[C@]4(C)[C@@]3(F)[C@@H](O)C[C@@]21C | – | inactive |
| CCn1c2ccccc2c2cc([N+](=O)[O-])ccc21 | 6.29 µM (active) | – |
| COC(=O)C1=C(C)NC(C)=C(C(=O)OCC(C)=O)C1c1ccccc1[N+](=O)[O-] (stereo not given) | – | inactive |
| O=C(Nc1ccc(Cl)c(Cl)c1)C1CC1 | – | inactive |
| CN(C1CCCCC1)S(=O)(=O)c1ccccc1N | 25.7 µM (active) | – |

Source: PubChem BioAssay (EPA / NIEHS)
